Structures are written as SMILES. About 83,000 compounds went through this panel and 20% of them were active in at least one assay; those are over-represented in the sample as a whole.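 Assay: single dose, 48 h. Readout: percent growth (0 = no net growth; negative = cell death). Active: <10.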 A number with no mark means an inactive call. Calls of active or inactive are those of the source.

Our source for the growth values is PubChem BioAssay (NCI).

Test systems include DU-145 prostate; K-562 leukemia; MALME-3M melanoma; MDA-MB-231 breast; RXF 393 renal; SF-268 CNS; SF-295 CNS; SF-539 CNS; UACC-257 melanoma; M14 melanoma; HCT-15 colon; HT29 colon; SNB-75 CNS; SNB-19 CNS; U251 CNS; PC-3 prostate; SK-MEL-5 melanoma; UACC-62 melanoma; SK-MEL-28 melanoma; LOX IMVI melanoma.
What all share (assay): NCI-60 one-dose screen, 48 h (100 = growth as untreated, 0 = no growth, -100 = all killed)
Holding throughout (settings): 10 µM unless noted

With `NCCNC(=O)c1cccc(COc2ccccc2NC(=O)c2cc(Cl)c(Cl)[nH]2)c1`, the growth with DU-145 prostate was 92.6%; with K-562 leukemia it was 5.92% (active); with MALME-3M melanoma, 100%; in the assay with MDA-MB-231 breast it was 106%; with RXF 393 renal, 93.5%; in the assay with SF-268 CNS, 90.2%. Also, the growth was 105% in the assay with SF-295 CNS; 97.6% in the assay on SF-539 CNS; 98.9% with UACC-257 melanoma; 101% in the assay on M14 melanoma; 94.3% in the assay on HCT-15 colon; 109% with HT29 colon. Also, the growth in the assay on SNB-75 CNS is 72.5%; in the assay with SNB-19 CNS it was 96.9%; with U251 CNS it was 88.7%; in the assay with PC-3 prostate it was 102%; with SK-MEL-5 melanoma, 99.4%; in the assay with UACC-62 melanoma, 87.3%. In the assay on SK-MEL-28 melanoma, the growth was 94.8%.
Turning to `O=S(=O)(NCCCNc1nccc(-c2[nH]c(-c3ccccc3)nc2-c2ccc(F)c(O)c2)n1)c1ccccc1`, the growth with DU-145 prostate is 113%; in the assay on K-562 leukemia, 60.6%; with MALME-3M melanoma, -4.84% (active); in the assay on MDA-MB-231 breast it was 81.7%; with RXF 393 renal, 121%; with SF-268 CNS it was 90.7%. For the same compound, the growth is 96.9% with SF-295 CNS; 105% in the assay on SF-539 CNS; 22.4% in the assay with UACC-257 melanoma; 27.8% with M14 melanoma; 101% in the assay with HCT-15 colon; 98.1% in the assay on HT29 colon. The growth in the assay with SNB-75 CNS is 79.5%; with SNB-19 CNS, 110%; with U251 CNS, 114%; in the assay on PC-3 prostate it was 88.2%; in the assay with SK-MEL-5 melanoma, 59.9%; in the assay on LOX IMVI melanoma, 83.7%. Moreover, the growth with SK-MEL-28 melanoma was 33.8%.
Regarding `Cn1c(SCC(=O)c2ccc(Br)cc2)nc2ccccc2c1=O`, the growth in the assay with DU-145 prostate is 97.8%; in the assay on K-562 leukemia it was 85.2%; with MALME-3M melanoma, 111%; in the assay with MDA-MB-231 breast, 94.9%; in the assay on RXF 393 renal, 115%; in the assay on SF-268 CNS it was 97.5%. Further, the growth in the assay with SF-295 CNS is 97.6%; in the assay on SF-539 CNS, 97.3%; with UACC-257 melanoma, 108%; in the assay with M14 melanoma, 96.6%; with HCT-15 colon, 99.5%; in the assay with HT29 colon, 101%. Also, the growth with SNB-75 CNS was 94.3%; in the assay with SNB-19 CNS, 100%; with U251 CNS, 103%; in the assay with PC-3 prostate it was 96.5%; in the assay on SK-MEL-5 melanoma, 92.5%; with LOX IMVI melanoma, 95.9%. The growth in the assay on SK-MEL-28 melanoma is 97.3%.
For `O=C(/C=C/c1ccccc1)c1cccc(O)c1`, the growth is 105% in the assay on DU-145 prostate; 71.6% with K-562 leukemia; 104% with MALME-3M melanoma; 105% in the assay on MDA-MB-231 breast; 92.4% in the assay on RXF 393 renal; 104% in the assay with SF-268 CNS. For the same compound, the growth was 98.3% in the assay with SF-295 CNS; 103% in the assay with SF-539 CNS; 101% in the assay on UACC-257 melanoma; 95.1% in the assay on M14 melanoma; 89.3% with HCT-15 colon; 110% in the assay on HT29 colon. Further, the growth with SNB-75 CNS was 81.8%; in the assay with SNB-19 CNS, 96.1%; with U251 CNS it was 91.2%; in the assay with PC-3 prostate it was 94.2%; with SK-MEL-5 melanoma, 96.9%; in the assay with LOX IMVI melanoma it was 66.1%. The growth in the assay with SK-MEL-28 melanoma is 104%.
Turning to `C[C@H]1OCC2(CCN(c3cnc(C(=O)Nc4cc(F)cc5cccnc45)cn3)CC2)[C@H]1N`, the growth in the assay with DU-145 prostate is 78.2%; in the assay with K-562 leukemia, 6.28% (active); in the assay on MALME-3M melanoma, 48.1%; in the assay on MDA-MB-231 breast it was 31.6%; with RXF 393 renal, 58.4%; with SF-268 CNS, 72.2%. Moreover, the growth in the assay with SF-295 CNS was 92.2%; in the assay with SF-539 CNS it was 68.4%; with UACC-257 melanoma, 101%; with M14 melanoma, 71.2%; with HCT-15 colon it was 14.5%; with HT29 colon, 30.3%. Besides, the growth with SNB-75 CNS is 62.9%; in the assay with SNB-19 CNS, 73.5%; in the assay with U251 CNS it was 66.3%; with PC-3 prostate, 50.8%; with SK-MEL-5 melanoma it was 93.2%; in the assay on UACC-62 melanoma, 31.7%. Also, in the assay with SK-MEL-28 melanoma, the growth is 61.4%.
For the compound `O=C(CCCCCCN1CC(=O)N2[C@@H](c3ccc(Cl)s3)c3[nH]c4ccccc4c3C[C@H]2C1=O)NO`, the growth is 57.9% in the assay on DU-145 prostate; 27.5% in the assay with K-562 leukemia; 21.9% in the assay on MALME-3M melanoma; 43.8% in the assay with MDA-MB-231 breast; 37.7% in the assay with RXF 393 renal; 81.6% in the assay on SF-268 CNS. For the same compound, the growth was 37.1% in the assay with SF-295 CNS; 40.9% in the assay on SF-539 CNS; 53.4% in the assay on UACC-257 melanoma; 51.8% in the assay with M14 melanoma; 77.1% with HCT-15 colon; 38.9% in the assay on HT29 colon. In addition, the growth in the assay on SNB-75 CNS was 22.5%; in the assay on SNB-19 CNS, 52.2%; in the assay with U251 CNS, 50.3%; in the assay on PC-3 prostate, 47.4%; in the assay with SK-MEL-5 melanoma, 19.7%; with UACC-62 melanoma, 21.9%. Also, the growth in the assay with SK-MEL-28 melanoma is 37.2%.
As for `Brc1ccc2[nH]cc(-c3nn4cc(-c5nccs5)nc4s3)c2c1`, the growth in the assay on DU-145 prostate was 20.8%; in the assay with K-562 leukemia, 13.1%; with MALME-3M melanoma it was -7.45% (active); in the assay on MDA-MB-231 breast, -13.5% (active); with RXF 393 renal, -46.4% (active); in the assay on SF-268 CNS, 31.7%. Further, the growth in the assay with SF-295 CNS is 37.1%; in the assay with SF-539 CNS, 29.7%; with UACC-257 melanoma, 56.8%; in the assay with M14 melanoma it was 13.3%; with HCT-15 colon, 10.2%; in the assay with HT29 colon, 40.9%. Besides, the growth was -1.58% (active) with SNB-75 CNS; 61.1% in the assay with SNB-19 CNS; 61.3% with U251 CNS; 9.64% (active) with PC-3 prostate; 73.1% with SK-MEL-5 melanoma; 79.3% in the assay with UACC-62 melanoma. The growth in the assay with SK-MEL-28 melanoma is 49.6%.
